In all, about 69,000 compounds went through this assay and about 8,600 (12%) showed an effect of 50% or more. Only a selection was taken, and strong results are over-represented in it overall.
The compounds below were run on Plasmodium berghei (assay: Screen against P. berghei liver stage (PbLuc), transformed with Luciferase, at 10uM). Conditions: tested at 10 uM.
Assay type: functional, HepG2

Row | SMILES | INHIBITION [%]
1 | Cn1ncc2c(=O)[nH]c(CN3CCC(Cc4ccccc4)CC3)nc21 | 52.7
2 | CCn1cnnc1CNC(=O)N(C)Cc1cccc(OC(F)F)c1 | 36.1
3 | O=C(NCCS(=O)(=O)N1CCN(c2ncccn2)CC1)c1ccccc1 | -101
4 | Cc1ncsc1C(=O)NCCNC(=O)Cc1cccc(F)c1 | -89.6
5 | Cc1cccc(CN(Cc2cccnc2)C2CC(C)(C)NC(C)(C)C2)n1 | 35.2
6 | O=C1CC(c2cccnc2)C2(CCN(S(=O)(=O)C3CC3)CC2)N1 (stereo unspecified) | 9.67
7 | c1cnc2[nH]c(C3CCNCC3)c(CN3CCOCC3)c2c1 | 6.32
8 | CN(C)c1cncc(C2CCCN(c3cnccn3)C2)n1 (stereo unspecified) | 17.77
9 | CC(=O)Nc1nc(C)c(S(=O)(=O)NCCc2ccccn2)s1 | -1.85
10 | CC(=O)CN1CCC2(CC1)c1ccccc1[C@@H](N1CCSCC1)[C@@H]2O | 22.3
11 | Cc1ccc(CN2CCc3ncnc(-c4ccc(F)cc4)c3CC2)o1 | 13.7
12 | CC(C)NC(=O)N(Cc1cc(O)nc2ccccc12)C(C)C | -10.3
13 | O=C(NC1CC1)N1CC[C@H]2[C@H]1CCN2c1nncs1 | -19.8
14 | Cc1nccc(NCc2cncc3c2CCN(CC2CCOC2)C3)n1 (stereo unspecified) | 91.9
15 | Cc1cnc(N2CCCC(c3ccccc3)C2)nc1-c1ncnn1C (stereo unspecified) | 39.3
16 | NCC(c1ccc(Cl)cc1)N1CCc2sccc2C1 (stereo unspecified) | 71.2

Row | SMILES | INHIBITION [%]
17 | CSC1(CNC(=O)NCc2sccc2C)CCOCC1 | 30.4
18 | O=C(c1cscn1)N1CCN2C[C@H](OCc3cccnc3)C[C@H]2C1 | 33
19 | COc1ccc(CN2CCC(c3nccnc3-n3ccnc3)CC2)cc1 | 35.2
20 | Cc1ncsc1C(=O)NCc1cccnc1N(C)CCc1ccccn1 | 52.5
21 | Cc1ccn2c(F)c(C(=O)N3CCC4(CCCN(C)C4=O)C3)nc2c1 (stereo unspecified) | 3.69
22 | O=c1[nH][nH]c2cn(-c3ccc(F)cc3)c(=O)n12 | 26.6
23 | CNC(=O)c1nc(COc2ccc3c(c2)OCO3)no1 | 53.7
24 | Cc1occc1C(=O)N1CCn2c(Cn3cncn3)cnc2C1C (stereo unspecified) | 6.55
25 | O=C(CCCN1CCOC1=O)Nc1cnn(-c2ccccc2Cl)c1 | 33.8
26 | Cc1ccc(-c2noc(Cn3nc(C(N)=O)ccc3=O)n2)cc1 | 28.2
27 | CCc1cc(C(=O)N2CCC(O)(Cn3ccc4ccncc43)CC2)no1 | -0.902
28 | CS(=O)(=O)N1CCC(Nc2ccc(C#N)c(C(F)(F)F)c2)CC1 | -11.7
29 | Cc1nccn1-c1cc(CNC(=O)CCS(=O)(=O)C2CCCC2)ccn1 | 5.9
30 | CCCc1nnsc1C(=O)NCC(O)c1cccs1 (stereo unspecified) | 19.9
31 | COCCOc1ccc(CNc2nc3ccccc3nc2N)cn1 | 80.9

Reference: ChEMBL document CHEMBL4513216, “Probing the Open Global Health Chemical Diversity Library for Multistage-Active Starting Points for Next-Generation Antimalarials” (ACS Infect Dis, 2020)
